Hits are enriched below; roughly 1.5% of the tested compounds scored in any of these assays.
TrxR1 substrate: substrates of rat thioredoxin reductase 1. 390,000 compounds, 0.01% hits. Potency, µM (top dose mostly 114 µM), for the others: top-dose activity change, negative = substrate turnover. purified TrxR1 substrate turnover, NADPH consumption readout; further: potency means the concentration at half of the fitted maximal effect; nearly all actives have a fitted effect of over 50% in size
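Rat TrxR1, dispensed at 90 nM, was prereduced with 400 uM NADPH (final) for 5 min at ~22 deg C, then incubated with compound 15 min before 400 uM selenite. A first-read NADPH fluorescence drop versus no-compound background flagged substrates.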
CtBP-E1A inh: blocks the CtBP interaction with E1A | AlphaScreen GST-E1A/His-CtBP binding, 1536-well; stronger effect = lower value | 340,000 compounds, 0.49% hits | activity change, % (test concentration not listed) | AID 651724; in the data active means activity change below about -65%; inconclusive means mostly about -30% to -63%
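Steps: dispense buffer (Tris pH 8.0, NaCl 300 mM, TCEP 1 mM, BSA, Tween 20); add 5X protein mix (GST-E1A, His-CtBP, 125 nM each); pin 23 nL compound; 2 h at 37 °C, dark; add 5X beads (50 ug/mL); 1 h; read.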
TrxR1 inh: inhibitors of rat thioredoxin reductase 1; recombinant rTrxR1, NADPH fluorescence consumption, selenite substrate; 390,000 compounds, 1% hits; Potency, µM (doses to about 114 µM), without a hit: at the top dose activity change, negative = inhibition, hits mostly inhibitors; further: potency means the concentration at half of the fitted maximal effect; nearly all actives have a fitted effect of over 65% in size
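Rat TrxR1 (90 nM in the dispensed reagent) was pre-reduced with 400 uM NADPH for 5 min at room temperature, then incubated with compound for 15 min. After 400 uM selenite was added, NADPH fluorescence (Ex 340/Em 450 nm) was followed for 8 min.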
Six1-Eya2 inh: blocks human Six1 binding to Eya2 | AlphaScreen GST-Six1/His-Eya2 binding, biochemical; stronger effect = lower value | activity change, % (concentration not given with the values) | 360,000 compounds, 0.56% hits | AID 651725; in the data active means activity change below about -65%; inconclusive means mostly about -30% to -63%
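GST-Six1 + His-Eya2 (5X stock: 250/500 nM); Tris pH 8.0, 300 mM NaCl, 0.05% BSA, 0.02% Tween 20; GSH donor/Ni acceptor beads; 1 h 37 °C dark; AlphaScreen readout.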
Eya2 phos inh: inhibitors of human Eya2 phosphatase activity. O00167. recombinant Eya2, OMFP fluorescence dephosphorylation (OMFP is methylfluorescein phosphate). Potency, µM (series often up to 76.9 µM), for the others: top-dose activity, negative = inhibition, usual class: inhibitors. 330,000 compounds, 0.006% hits; further: potency means the concentration at half of the fitted maximal effect
Target sequence (O00167 whole entry, looked up): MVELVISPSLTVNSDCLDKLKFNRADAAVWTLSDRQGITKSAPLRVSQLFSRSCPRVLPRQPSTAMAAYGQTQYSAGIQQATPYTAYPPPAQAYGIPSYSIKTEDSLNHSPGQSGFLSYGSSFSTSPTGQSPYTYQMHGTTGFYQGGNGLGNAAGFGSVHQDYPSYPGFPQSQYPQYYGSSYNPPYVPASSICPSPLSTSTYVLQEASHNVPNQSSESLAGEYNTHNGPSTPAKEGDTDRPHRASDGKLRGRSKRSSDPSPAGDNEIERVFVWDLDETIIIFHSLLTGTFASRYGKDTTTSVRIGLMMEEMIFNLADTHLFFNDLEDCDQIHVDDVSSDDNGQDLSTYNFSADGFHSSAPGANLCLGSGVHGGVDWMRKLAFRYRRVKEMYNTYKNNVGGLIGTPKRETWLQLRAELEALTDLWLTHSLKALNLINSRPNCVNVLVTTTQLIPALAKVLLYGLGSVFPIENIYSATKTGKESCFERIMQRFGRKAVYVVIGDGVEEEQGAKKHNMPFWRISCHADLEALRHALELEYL
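Eya2 protein (added as 0.2 uM solution) was preincubated with compound for 10 min at ambient temperature in 50 mM HEPES pH 7.5, 50 mM NaCl, 5 uM MgCl2, 0.05% BSA, 1 mM DTT. OMFP (added at 50 uM) then reacted 10 min; fluorescence read at 485/525 nm.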
GALK inh: blocks human galactokinase activity; P51570; Purified GALK, Kinase-Glo residual ATP luminescence; Potency, µM (series often up to 57.5 µM), inactives show at the top dose activity change, negative = inhibition, most hits filed as inhibitors; 270,000 compounds, 0.007% hits; AID 1868; further: potency means the concentration at half of the fitted maximal effect
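The enzyme phosphorylates galactose (100 uM) using ATP (35 uM); inhibition is detected as higher residual ATP, quantified by bioluminescence after 1 h reaction at room temperature, pH 8.0.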
The depositor's hits bear a star; ? = inconclusive; / = no result shown; [ ] = another dose, or the depositor's remark. Unless noted, the call rests on the fitted dose curve; in most records, active means well fitted curve in the direction sought with a large enough effect; inconclusive means small, poorly fitted or top-dose-only effect, or another doubt; inactive means no such curve, though single readings can be large; an effect the other way counts as inactive or inconclusive. On the % scale 0 is the no-effect control and ±100 the full control effect.

SMILES	TrxR1 substrate	CtBP-E1A inh	TrxR1 inh	Six1-Eya2 inh	Eya2 phos inh	GALK inh
Nc1ncnc(Sc2ncccn2)c1[N+](=O)[O-]	-1%	5	1.4µM*	8	-2%	2%
COC(=O)C1=C(O)/C(=C\c2cc(C)n(-c3ccccc3F)c2C)N=C1C	-1%	-2	16µM*	-7	16%	0%
CN1/C(=C\C=N\O)C(C)(C)c2ccccc21	-1%	3	25%	7	9%	-1%
CC1(C)CC(=O)C(C(C#Cc2ccccc2)C2=C(O)CC(C)(C)CC2=O)=C(O)C1	-1%[57.1 µM]	-3	10µM*	0	-6%	-4%
COc1cc(OC)c(NC(=O)Cn2c(=O)oc3cc(S(=O)(=O)N4CCCC4)ccc32)cc1Cl	-2%[57.1 µM]	/	27%[57.1 µM]	/	/	/
CC1(C)Cc2c(sc3[nH]c(=S)n(Cc4ccco4)c(=O)c23)CO1	-3%	10	50µM*	0	-2%	2%
Cc1cc(C)nc(Nc2nc(C(N)c3ccccc3)cs2)n1 (stereo not given)	/	-67*	/	-69*	/	/
CCC(=O)Nc1sc2c(c1C(=O)Nc1ccc(Br)cc1)CCCCC2	2%	/	56µM*	/	/	/
COc1ccccc1C1=NC(c2ccccc2)CN1c1ccccc1 (stereo not given)	68%	107	22µM*	80	-11%	4%
CCn1c(SCC(=O)N/N=C/C(C)=C/c2ccco2)nnc1-c1ccccc1	-7%	-6	?	-8	5%	1%
O=C(O)/C=C/C(=O)Nc1ccc(Oc2ncnc3cc(Cl)ccc23)nc1	4%	-2	56µM*	1	-1%	4%
COc1cccc(NC(=O)Cn2cc(C(=O)C3CCCCC3)c3ccccc32)c1	0%	/	16%	/	/	/
CC(=O)N1/C(=C/c2ccc(N(C)C)cc2)C(=O)c2ccccc21	-5%	-3	40µM*	-7	-15%	-1%
Cc1cc(NC(=O)CCS(=O)(=O)c2nc(-c3ccccc3)cc(C(F)(F)F)n2)no1	13%[57.1 µM]	11	18µM*	-2	-21%	-2%
O=C(NC1=C(Nc2ccc(Cl)cc2)C(=O)c2ccccc2C1=O)c1ccccc1	-6%	?	?	?	-1%	0%
COC(=O)c1cc(C)nc2c1c(=O)nc(SCc1ccccc1C)n2C1CC1	-2%[57.1 µM]	/	13%[57.1 µM]	/	/	/
CC(=NNC(=S)Nc1ccccc1Cl)c1ccccn1	2%[11.4 µM]	-66*	-31%[11.4 µM]	-90*	/	/
C1=Cc2ccccc2/C1=C\c1cc[cH-]c1.[Fe+2].c1cc[cH-]c1	2%	/	3.2µM*	/	/	/
CCSC1=NC2(CCN(C(=O)NC3CCCCC3)CC2)N=C1c1ccc(C)cc1	1%	/	0%	/	/	/
Cc1oc2ncn(C)c(=O)c2c1C(=O)NC(C)c1ccccc1 (stereo not given)	-11%	/	-4%	/	/	/
O=C(CNCc1ccccn1)Nc1ccc([N+](=O)[O-])cc1C(=O)Nc1ccccc1F	-3%[57.1 µM]	-89*	3%[57.1 µM]	-93*	6%	4%
Cc1cccc(C(C)C)c1NC(=O)c1ccc2c(c1)CCN2S(C)(=O)=O	-2%	/	3%	/	/	/
CCc1ccc(NC(=O)CSc2c(C)cnc3c2c(=O)n(C)c(=O)n3C)cc1	3%[57.1 µM]	/	7%[57.1 µM]	/	/	/
Oc1ccc(/C=N/NC(=S)N/N=C/c2ccc(O)cc2)cc1	-17%	-67*	-29%	?	-6%	-1%
O=S(=O)(c1ccc2c(c1)OCCO2)N1CCN(c2nc(-c3ccccc3)nc3ccccc23)CC1	4%	/	20%	/	/	/
SMILES	TrxR1 substrate	CtBP-E1A inh	TrxR1 inh	Six1-Eya2 inh	Eya2 phos inh	GALK inh
CCCCC(=O)Nc1nnc(S(=O)(=O)N(C)Cc2ccc(Cl)cc2)s1	2%	/	27%	/	/	/
CCS(=O)(=O)c1ncc(Cl)c(C(=O)Nc2ccc(C)cc2)n1	8%	3	?	2	-3%	6%
O=C(CCN1CCCCCC1)c1ccccc1	10%[11.4 µM]	-3	0.89µM*	-1	-5%	-5%
CN1CCc2c(sc3c2C(=O)NC(c2ccccn2)N3)C1 (stereo not given)	82%	?	?	-67*	7%	-2%
COc1ccc(/C=C2\SC(N)=NC2=O)cc1	0%[57.1 µM]	0	-6%[57.1 µM]	-6	1%	7%
O=C(Nc1c(Cl)cc([N+](=O)[O-])cc1Cl)c1cc(Cl)ccc1O	-3%	/	2%	/	/	/
CCN1C(=O)c2ccccc2Sc2ccc(NC(=O)COc3ccc(Cl)cc3)cc21	5%[57.1 µM]	/	24%[57.1 µM]	/	/	/
CC(=O)c1ccc(OCC(C)C)c(CC(C(N)=O)C(N)=O)c1	-1%	9	13%	0	-10%	3%
Cc1cc(=O)oc2c(CN3CCCC3)c(O)ccc12	836%	-1	18µM*	4	7%	-3%
Nc1nc(NCc2ccc(Cl)cc2Cl)c2[nH]cnc2n1	3%	/	22%	/	/	/
COc1ccccc1N1CCN(C(=O)CN2C(=O)COc3ccc(S(=O)(=O)N4CCOCC4)cc32)CC1	-2%	/	6%	/	/	/
O=C1ON=C(c2ccccc2)/C1=C/c1ccc(OS(=O)(=O)c2ccccc2)cc1	-17%	-13	2.8µM*	-2	10%	-1%
CCCCOC(=O)c1ccc(NC(=O)c2cc3c(=O)n4cccc(C)c4nc3s2)cc1	4%	/	9%	/	/	/
COc1ccc(NC(=O)CCc2nc3cccnc3n2-c2ccccc2)cc1Cl	-7%	/	0%	/	/	/
O=C(Nc1cccc(N2C(=O)C=CC2=O)c1)c1cccs1	/	/	/	/	22%	/
O=C(COC(=O)Cc1ccc(F)cc1)NCc1ccco1	3%	/	-1%	-7	1%	-6%
CCOC(=O)[C@H]1[C@H]2COc3ccc(C)cc3[C@@H]2N2C(=O)CN(Cc3ccco3)C(=O)[C@@]12C	3%	-5	56µM*	-1	3%	/
Cc1nn(CC(=O)Nc2ccccc2F)c(=O)c2c(C)n(-c3ccc(Cl)cc3)nc12	-3%[57.1 µM]	/	8%[57.1 µM]	/	/	/
Cc1ccc(/C=C/C(=O)NCCc2ccccc2)o1	5%	-19	14µM*	-3	-1%	-9%
CCc1cnc(Nc2nc(C(N)Cc3ccc(Cl)cc3)cs2)nc1 (stereo not given)	/	-23	/	-23	/	/

Compound activity: PubChem, National Center for Advancing Translational Sciences (NCATS)
